The record followed here is PubChem BioAssay AID504467 (National Center for Advancing Translational Sciences (NCATS), 2011).

Hit rate of the full screen: of about 330,000 compounds, about 7,700 (2.3%) were called active. About 26% were inconclusive and are not listed. What follows is part of a selection rich in actives, with near analogues and random picks from the rest. A number with no mark means an inactive call. The call rests on the fitted dose curve; in most records, active means well fitted inhibition curve with a large enough effect; inconclusive means small, poorly fitted or top-dose-only effect, or effect the other way; inactive means flat fitted curve, though single readings scatter.
On the % scale 0 is the no-effect control and ±100 the full control effect; potency means the concentration at half of the fitted maximal effect.

This assay can be described thus: qHTS screen for small molecules that inhibit ELG1-dependent DNA repair in human embryonic kidney (HEK293T) cells expressing luciferase-tagged ELG1. Further: nearly all actives have a fitted effect of over 55% in size. Particulars: HEK293T ELG1-luciferase reporter, luminescence, 16 h, DNA damage induced by 5-fluorouridine; series mostly up to 46.1 µM; activity change, negative = inhibition: at the top concentration. The method, boiled down:
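DMSO vehicle served as the neutral condition. Each well held 2,000 cells given 5-fluorouridine plus compound; after 16 hr at 37 °C/5% CO2, ONE-Glo was added and luciferase measured 30 min later.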
Take `CC1(C)CC(=O)C=C(c2cccc3c2Oc2ccccc2S3)C1`: the “activity change, negative = inhibition” value was 13%.

Take `Fc1ccc2[nH]c3c(N4CCN(Cc5ccc6c(c5)OCO6)CC4)ncnc3c2c1`: the Potency is 13 µM (active).

`CC(=O)NCC(=O)N1CCCC(C(=O)c2ccc3c4c(cccc24)CC3)C1` (stereo unspecified): the “activity change, negative = inhibition” value is -5.67%.

Take `CCOC(=O)c1c(-c2ccc(C)cc2)csc1/N=C(\C)C1=C(O)c2ccccc2C1=O`: the Potency is 7.3 µM (active).

As to `COC(=O)[C@]1(Cc2ccccc2)N[C@H](CN(C)S(=O)(=O)c2ccc(F)cc2)[C@@H]2C(=O)N(Cc3ccccc3)C(=O)[C@@H]21`, the “activity change, negative = inhibition” value is -21.5%.

Turning to `Cc1ccc(/C=N/NC(=O)c2cc3ccccc3cc2O)o1`, the “activity change, negative = inhibition” value is 14.5%.

As to `CC1=C/C(=N\S(=O)(=O)c2ccccc2)C(C(C)C)=CC1=O`, the “activity change, negative = inhibition” value is -28.8%.

On to `C=CCC[C@@H](Cc1ccc(F)cc1)C(=O)OC[C@@H](C)NC(=O)[C@H](CC=C)CC(=O)N(CCO)Cc1ccccc1`, for which the “activity change, negative = inhibition” value was 0%.

For `C=CC[C@@H](CC(=O)N[C@H](CO)Cc1ccccc1)C(=O)N[C@@H](COC(=O)[C@@H](CC=C)Cc1ccc(F)cc1)Cc1c[nH]c2ccccc12`, the “activity change, negative = inhibition” value is -11.3%.

Consider `O=C(Nc1ccncc1)c1ccc(Cl)c([N+](=O)[O-])c1`, for which the “activity change, negative = inhibition” value was -21.7%.

On to `COc1cccc(NC(=O)CSc2nnc(C3CCCCC3)n2N)c1`, for which the “activity change, negative = inhibition” value was 19.8%.

As for `CN(CCC(=O)Nc1cc(S(=O)(=O)N(C)C)ccc1Cl)CC(=O)Nc1ccc(F)cc1`, the “activity change, negative = inhibition” value was -5.53%.

With `C=CCCC(=O)Nc1nc(C)c(-c2csc(Nc3ccc(Cl)cc3)n2)s1`, the Potency was 18.4 µM (active).

On to `COc1ccc(CC(=O)NC2CCSc3ccccc32)cc1OC` (stereo unspecified), for which the “activity change, negative = inhibition” value was -1.91%.

Take `O=C(CCc1nc(-c2ccccc2)no1)Nc1cccc(C(=O)NC2CC2)c1`: the “activity change, negative = inhibition” value was -26.2%.

`O=C(Nc1ccc(N2CCN(C(=O)c3ccccc3)CC2)c(Cl)c1)c1cccnc1`: the Potency is 8.2 µM (active).

For the compound `COc1cc(C(=O)N(Cc2ccc(N(C)C)cc2)C2CCS(=O)(=O)C2)cc(OC)c1OC` (stereo unspecified), the “activity change, negative = inhibition” value was -9.44%.

Consider `CCn1c(NCCc2ccc(OC)c(OC)c2)nc2c1c(=O)n(C)c(=O)n2C`, for which the Potency was 11.6 µM (active).

`COc1ccc2c(c1OC)C(=O)OC2Nc1nc(-c2ccccc2)cs1` (stereo unspecified): the Potency is 9.2 µM (active).

As for `O=S(=O)(c1cccs1)N1CCN(CCOc2ccccc2)CC1`, the “activity change, negative = inhibition” value was -12.9%.

In the case of `CCOC(=O)C1=CN(Cc2ccc(Br)cc2)S(=O)(=O)N(C)C1C` (stereo unspecified), the “activity change, negative = inhibition” value is 5.04%.

Regarding `CC(=O)NCCc1ccc(S(=O)(=O)Nc2ccc(C)c(S(=O)(=O)N3CCOCC3)c2)cc1`, the “activity change, negative = inhibition” value is 2.11%.

Turning to `CS(=O)(=O)c1ccc2nc(NC(=O)c3ccc(N4CCCC4=O)cc3)sc2c1`, the “activity change, negative = inhibition” value is -12.2%.

As to `O=C(CN(CC1CCCO1)C(=O)CNS(=O)(=O)c1ccc(Cl)cc1)NCc1ccccc1` (stereo unspecified), the “activity change, negative = inhibition” value was -10.4%.

For the compound `COc1cccc(OC)c1C(=O)Nc1ccc(Cc2ccncc2)cc1`, the “activity change, negative = inhibition” value was -9.05%.

Turning to `COCCN(Cc1ccccc1)C(=O)Cc1ccc(S(=O)(=O)N2CCOCC2)s1`, the “activity change, negative = inhibition” value was 14.1%.

On to `CC1CCCCC1NC(=O)Cn1cnc2c1c(=O)n(C)c(=O)n2C` (stereo unspecified), for which the “activity change, negative = inhibition” value is 9.25%.

For `COc1ccc(C)cc1NC(=O)CN(C)S(=O)(=O)c1ccc2c(c1)n(C)c(=O)c(=O)n2C`, the “activity change, negative = inhibition” value was 7.65%.

With `Cc1ccccc1NC(=O)NCC1CCN(Cc2cccc(Cl)c2)CC1`, the “activity change, negative = inhibition” value is 16.6%.

On to `CCCN(CC(=O)Nc1ccccc1C)C(=O)c1cc(=O)[nH]c2ccccc12`, for which the “activity change, negative = inhibition” value is 23.1%.

On to `CN(C(=O)COC(=O)Cc1ccccc1[N+](=O)[O-])C1CCS(=O)(=O)C1` (stereo unspecified), for which the “activity change, negative = inhibition” value is 0%.

Take `CC(C)n1cnc2c(NCc3ccccc3)cc(N[C@@H](CO)Cc3ccccc3)cc21`: the Potency is 16.4 µM (active).

As to `COC(=O)C(C)Sc1nc2c(c(=O)n(C)c(=O)n2C)n1Cc1cccc(C)c1` (stereo unspecified), the “activity change, negative = inhibition” value was 5.21%.

For the compound `CC1CN(S(=O)(=O)c2ccc(C(=O)Nc3sccc3C(N)=O)cc2)CC(C)O1` (stereo unspecified), the Potency was 18.4 µM (active).

With `O=C(Nc1cc(C(F)(F)F)ccc1Cl)c1cc(C2CC2)on1`, the “activity change, negative = inhibition” value is 2.26%.

For the compound `COc1cc(/C=C2\SC(=O)NC2=O)ccc1OCc1ccc(Cl)nc1`, the “activity change, negative = inhibition” value was 13.8%.

On to `O=C(CN1C(=O)c2cccc3cccc(c23)C1=O)N1CCCCC1`, for which the “activity change, negative = inhibition” value is -4.51%.

Consider `Cc1cccn2c(=O)c(/C=C(\C#N)C(N)=O)c(N3CCCCCC3)nc12`, for which the “activity change, negative = inhibition” value is -28%.

For `COc1ccc(C(CNC(=O)c2ccc(NS(=O)(=O)c3ccc(F)c(C)c3)cc2)N(C)C)cc1` (stereo unspecified), the “activity change, negative = inhibition” value was 14.9%.

Consider `COCCN1C(=O)C(=O)/C(=C(/O)c2ccc(S(=O)(=O)N3CCCCC3)cc2)C1c1ccc(OC)c(OC)c1` (stereo unspecified), for which the “activity change, negative = inhibition” value is 6.1%.

With `C=CCn1c(SCC(=O)NC)nnc1C12CC3CC(CC(C3)C1)C2`, the “activity change, negative = inhibition” value was -14.1%.

For the compound `NC(=O)c1ccc(Nc2ccc3nonc3c2[N+](=O)[O-])cc1`, the “activity change, negative = inhibition” value is -11.4%.

In the case of `CCc1ccc(Nc2n[n+](-c3ccccc3)c(-c3cccc(Cl)c3Cl)s2)cc1`, the “activity change, negative = inhibition” value was -28.7%.

Take `CCC(C)n1c(-c2cc(OC)c(OC)c(OC)c2)nc2nc3ccccc3nc21` (stereo unspecified): the Potency is 14.6 µM (active).

Take `COC(=O)Cc1ccc(OC(=O)C2CCN(S(=O)(=O)c3ccc(OC)c(OC)c3)CC2)cc1`: the “activity change, negative = inhibition” value is 22.6%.

For `CCOC(=O)N1CCN(C(=O)Cn2cnc3ccccc3c2=O)CC1`, the “activity change, negative = inhibition” value is 2.4%.
